The source of these data is PubChem BioAssay (NCI).

Test [1] is described as follows: NCI Yeast Anticancer Drug Screen. Data for the rad50 strain (AID 155).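 Note: 0% = growth of vehicle-only cultures of the same strain.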 The conditions noted are these: S. cerevisiae rad50 strain growth inhibition, hits give high values. In short, it runs like this:
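Yeast carrying a defined DNA repair defect were exposed to test compounds, and growth was compared with vehicle-treated controls to give percent inhibition.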

Test [2] in a line: NCI Yeast Anticancer Drug Screen. Data for the mec2-1 strain (AID 157). The following applies: S. cerevisiae mec2-1 strain, hits give high values. In short, it runs like this: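 Mutant yeast (mec2-1) grown with compound; growth inhibition relative to vehicle control reported.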
The nature of test [3]: NCI Yeast Anticancer Drug Screen. Data for the sgs1 mgt1 strain (AID 161).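 Note: 0% = growth of cultures given vehicle only.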 The following applies: S. cerevisiae sgs1 mgt1 strain, hits give high values. Summed up:
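This yeast growth screen uses a strain with defined DNA-repair lesions; compound-treated growth is compared with vehicle-treated growth.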

A short description of test [4]: NCI Yeast Anticancer Drug Screen. Data for the cln2 rad14 strain (AID 165).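 Note: 0% = growth equal to vehicle treated cultures.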 The conditions noted are these: S. cerevisiae cln2 rad14 strain, hits give high values. In short, it runs like this: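 Readout is yeast growth inhibition versus vehicle-treated controls, using a strain with cln2 and rad14 alterations exposed to compound.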
A short description of test [5]: NCI Yeast Anticancer Drug Screen. Data for the bub3 strain (AID 167). The conditions noted are these: S. cerevisiae bub3 mutant strain, hits give high values. Summed up:
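Compounds were applied to a genetically altered yeast strain carrying a cell-cycle control defect. Growth inhibition was scored against vehicle-treated controls.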

The nature of test [6]: NCI Yeast Anticancer Drug Screen. Data for the mlh1 rad18 strain (AID 175). The conditions noted are these: S. cerevisiae mlh1 rad18 strain growth inhibition, hits give high values. Summed up:
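Genetically defined yeast (DNA repair-deficient) exposed to compounds; growth inhibition determined relative to vehicle.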

Where [7] appears, read: at 5.0 µM (retest, dose inferred, filed as 0.5).
Setting [8] is: at 50.0 µM (retest, dose inferred, filed as 5.0).

Structures are written as SMILES. This is part of a sample that, as a whole, favours compounds with a hit. Of some 79,000 tested, about 15% had one in any assay. Unmarked numbers belong to inactive results. Active and inactive are the calls of the source. Cut-off read from the data, not from the text of the source: active = growth inhibition above about 70%; inactive = the rest.

Take `COc1ccc(OC)c2c1C=CC(Br)=CC2`: the growth inhibition was 33% in test [1] (setting [7]); 33% in test [1] (setting [8]); 55.1% in test [1] (at 50.0 µM); 24% in test [2] (setting [7]); 24% in test [2] (setting [8]); 27% in test [2] (at 50.0 µM). Further, the growth inhibition in test [3] (setting [7]) is 26%; in test [3] (setting [8]), 26%; in test [3] (at 50.0 µM), 45.5%; in test [4] (setting [7]), 6%; in test [4] (setting [8]), 6%; in test [4] (at 50.0 µM) it was 15.4%. For the same molecule, the growth inhibition in test [5] (setting [7]) is 19%; in test [5] (setting [8]), 19%; in test [5] (at 50.0 µM), 40.8%; in test [6] (setting [7]), 30%; in test [6] (setting [8]), 30%; in test [6] (at 50.0 µM) it was 39.5%.

With `COc1cccc(/C=N/NC(=O)c2c(-c3ccccc3)noc2C)c1O`, the growth inhibition in test [1] (setting [7]) is 47%; in test [1] (setting [8]), 70% (active); in test [1] (at 50.0 µM) it was 85% (active); in test [2] (setting [7]) it was 26%; in test [2] (setting [8]), 86% (active); in test [2] (at 50.0 µM) it was 84.1% (active). Moreover, the growth inhibition in test [3] (setting [7]) was 45%; in test [3] (setting [8]), 82% (active); in test [3] (at 50.0 µM), 89.2% (active); in test [4] (setting [7]) it was 25%; in test [4] (setting [8]), 51%; in test [4] (at 50.0 µM), 83.3% (active). In addition, the growth inhibition in test [5] (setting [7]) is 42%; in test [5] (setting [8]) it was 85% (active); in test [5] (at 50.0 µM), 85.5% (active); in test [6] (setting [7]), 58%; in test [6] (setting [8]), 87% (active); in test [6] (at 50.0 µM), 81.8% (active).

Turning to `CC1OC(CC(=O)O)Cc2c1c(O)c1c(O)cc(-c3cc(=O)c4c(=O)c5c(c(=O)c=4c3=O)CC(CC(=O)O)OC5C)c(O)c1c2O` (stereo not given), the growth inhibition in test [1] (setting [7]) was -3%; in test [1] (setting [8]), 6%; in test [1] (at 50.0 µM) it was -7.4%; in test [2] (setting [7]) it was 3%; in test [2] (setting [8]) it was 2%; in test [2] (at 50.0 µM), 7.35%. Also, the growth inhibition in test [3] (setting [7]) is -1%; in test [3] (setting [8]) it was 2%; in test [3] (at 50.0 µM), 54.4%; in test [4] (setting [7]), 1%; in test [4] (setting [8]), 29%; in test [4] (at 50.0 µM), -24.4%. For the same molecule, the growth inhibition in test [5] (setting [7]) is 22%; in test [5] (setting [8]), 14%; in test [5] (at 50.0 µM), 11.3%; in test [6] (setting [7]) it was 0%; in test [6] (setting [8]), 2%; in test [6] (at 50.0 µM), 15.7%.

In the case of `O=S(=O)(C#Cc1ccccc1)c1ccccc1`, the growth inhibition is 12% in test [1] (setting [7]); 98% (active) in test [1] (setting [8]); 99.4% (active) in test [1] (at 50.0 µM); -11% in test [2] (setting [7]); 99% (active) in test [2] (setting [8]); 99.5% (active) in test [2] (at 50.0 µM). Also, the growth inhibition was 24% in test [3] (setting [7]); 99% (active) in test [3] (setting [8]); 99.4% (active) in test [3] (at 50.0 µM); 7% in test [4] (setting [7]); 99% (active) in test [4] (setting [8]); 99.2% (active) in test [4] (at 50.0 µM). In addition, the growth inhibition is 3% in test [5] (setting [7]); 98% (active) in test [5] (setting [8]); 99.1% (active) in test [5] (at 50.0 µM); 16% in test [6] (setting [7]); 99% (active) in test [6] (setting [8]); 99% (active) in test [6] (at 50.0 µM).

`COc1ccc2nc3cccc([N+](=O)[O-])c3c(NCCN(C)C)c2c1`: the growth inhibition in test [1] (setting [7]) is 86% (active); in test [1] (setting [8]), 95% (active); in test [1] (at 50.0 µM), 80% (active); in test [2] (setting [7]), 95% (active); in test [2] (setting [8]) it was 98% (active); in test [2] (at 50.0 µM) it was 88.5% (active). In addition, the growth inhibition in test [3] (setting [7]) was 87% (active); in test [3] (setting [8]) it was 74% (active); in test [3] (at 50.0 µM), 84.5% (active); in test [4] (setting [7]), 92% (active); in test [4] (setting [8]), 97% (active); in test [4] (at 50.0 µM), 83% (active). For the same molecule, the growth inhibition is 36% in test [5] (setting [7]); 96% (active) in test [5] (setting [8]); 82.2% (active) in test [5] (at 50.0 µM); 92% (active) in test [6] (setting [7]); 97% (active) in test [6] (setting [8]); 79.6% (active) in test [6] (at 50.0 µM).

In the case of `CCCCCC1OC(CCCCC)OC(CCCCC)O1` (stereo not given), the growth inhibition in test [1] (setting [7]) was -10%; in test [1] (setting [8]), 33%; in test [1] (at 50.0 µM), 10.2%; in test [2] (setting [7]), 13%; in test [2] (setting [8]), -19%; in test [2] (at 50.0 µM) it was 6.6%. Moreover, the growth inhibition was 0% in test [3] (setting [7]); 7% in test [3] (setting [8]); 16.3% in test [3] (at 50.0 µM); 4% in test [4] (setting [7]); 3% in test [4] (setting [8]); 8.25% in test [4] (at 50.0 µM). Also, the growth inhibition in test [5] (setting [7]) is -12%; in test [5] (setting [8]), 20%; in test [5] (at 50.0 µM), -13.9%; in test [6] (setting [7]) it was -8%; in test [6] (setting [8]), -3%; in test [6] (at 50.0 µM), 11.7%.

On to `CCCCCCCCCCCC(C)N` (stereo not given), for which the growth inhibition in test [1] (setting [7]) was 15%; in test [1] (setting [8]), 83% (active); in test [1] (at 50.0 µM) it was 99% (active); in test [2] (setting [7]), 4%; in test [2] (setting [8]), 78% (active); in test [2] (at 50.0 µM) it was 99.5% (active). The growth inhibition was 4% in test [3] (setting [7]); 91% (active) in test [3] (setting [8]); 98.7% (active) in test [3] (at 50.0 µM); 12% in test [4] (setting [7]); 25% in test [4] (setting [8]); 98% (active) in test [4] (at 50.0 µM). Besides, the growth inhibition in test [5] (setting [7]) was 11%; in test [5] (setting [8]) it was 86% (active); in test [5] (at 50.0 µM), 99.2% (active); in test [6] (setting [7]), 2%; in test [6] (setting [8]), 74% (active); in test [6] (at 50.0 µM) it was 98.1% (active).

As to `O=C1c2ccccc2-c2nc3ncccc3cc21`, the growth inhibition in test [1] (setting [7]) is 27%; in test [1] (setting [8]) it was 93% (active); in test [1] (at 50.0 µM) it was 95.7% (active); in test [2] (setting [7]), 6%; in test [2] (setting [8]), 83% (active); in test [2] (at 50.0 µM) it was 56.1%. In addition, the growth inhibition is 4% in test [3] (setting [7]); 78% (active) in test [3] (setting [8]); 42.2% in test [3] (at 50.0 µM); 6% in test [4] (setting [7]); 63% in test [4] (setting [8]); 57.9% in test [4] (at 50.0 µM). For the same molecule, the growth inhibition was 4% in test [5] (setting [7]); 57% in test [5] (setting [8]); 79.4% (active) in test [5] (at 50.0 µM); -5% in test [6] (setting [7]); 88% (active) in test [6] (setting [8]); 71.4% (active) in test [6] (at 50.0 µM).

Consider `Cc1ccc2c(c1)C1(SCC(=O)N1c1ccc(Cl)cc1)C(=O)N2` (stereo not given), for which the growth inhibition in test [1] (setting [7]) was 1%; in test [1] (setting [8]), 57%; in test [1] (at 50.0 µM), 48.6%; in test [2] (setting [7]), 6%; in test [2] (setting [8]), 36%; in test [2] (at 50.0 µM) it was 16.4%. Further, the growth inhibition in test [3] (setting [7]) was 5%; in test [3] (setting [8]) it was 62%; in test [3] (at 50.0 µM), 77.8% (active); in test [4] (setting [7]) it was -1%; in test [4] (setting [8]) it was 28%; in test [4] (at 50.0 µM), 20.8%. Moreover, the growth inhibition in test [5] (setting [7]) is 4%; in test [5] (setting [8]), 74% (active); in test [5] (at 50.0 µM), 64.9%; in test [6] (setting [7]), -5%; in test [6] (setting [8]), 69%; in test [6] (at 50.0 µM), 67.9%.

On to `COc1ccc(NS(=O)(=O)c2ccc(F)cc2)cc1`, for which the growth inhibition was -21% in test [1] (setting [7]); -3% in test [1] (setting [8]); 95.9% (active) in test [1] (at 50.0 µM); 1% in test [2] (setting [7]); -12% in test [2] (setting [8]); 99.3% (active) in test [2] (at 50.0 µM). Moreover, the growth inhibition in test [3] (setting [7]) is -26%; in test [3] (setting [8]) it was -22%; in test [3] (at 50.0 µM), 98.5% (active); in test [4] (setting [7]), 6%; in test [4] (setting [8]), -22%; in test [4] (at 50.0 µM), 97.5% (active). Also, the growth inhibition in test [5] (setting [7]) is 6%; in test [5] (setting [8]) it was -21%; in test [5] (at 50.0 µM), 97.2% (active); in test [6] (setting [7]) it was -15%; in test [6] (setting [8]), -18%; in test [6] (at 50.0 µM), 98.5% (active).
